# PubChem BioAssay (NCATS)
# Results filed as inconclusive are left out. A call without a number means that no potency is given here. Calls of active or inactive are those of the source. Unless noted, calls come from the whole dose curve; as a rule, active = well fitted curve in the direction sought with a large enough effect; inconclusive = small, poorly fitted or top-dose-only effect, or another doubt; inactive = no such curve, though single readings can be large; an effect the other way counts as inactive or inconclusive.
# Assays:
# [1] = target: Cytochrome P450 3A4 (Homo sapiens) (UniProt P08684); experiment: qHTS Assay for Activators of Cytochrome P450 3A4 (AID 885); note: nearly all actives have a fitted effect of over 65% in size
# Chain of Cytochrome P450 3A4 (Homo sapiens) (P08684 whole entry, looked up): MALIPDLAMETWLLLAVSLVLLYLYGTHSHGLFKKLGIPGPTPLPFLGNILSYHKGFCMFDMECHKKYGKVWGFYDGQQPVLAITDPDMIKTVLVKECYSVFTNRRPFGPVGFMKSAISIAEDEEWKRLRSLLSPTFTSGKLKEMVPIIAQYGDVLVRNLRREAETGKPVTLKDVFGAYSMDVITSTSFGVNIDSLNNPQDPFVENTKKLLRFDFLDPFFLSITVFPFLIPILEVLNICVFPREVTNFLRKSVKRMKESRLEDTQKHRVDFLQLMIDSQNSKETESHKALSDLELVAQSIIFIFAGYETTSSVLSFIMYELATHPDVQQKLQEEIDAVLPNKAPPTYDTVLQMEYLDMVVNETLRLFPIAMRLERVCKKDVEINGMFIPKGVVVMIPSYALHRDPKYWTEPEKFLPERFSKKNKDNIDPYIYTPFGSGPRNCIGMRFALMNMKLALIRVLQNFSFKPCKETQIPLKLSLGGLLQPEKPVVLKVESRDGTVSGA
# In short: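 Luminescent readout of luciferin formed from 25 uM Luciferin-PPXE (KM level) by 20 nM CYP3A4 in 200 mM KPO4, with 60 min NADPH-driven reaction at room temperature after 10 min compound exposure. Ketoconazole (57 uM) defined 100% inhibition.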
# [2] = target: Muscarinic acetylcholine receptor M1 (Rattus norvegicus) (UniProt P08482); experiment: qHTS Assay for Antagonists of Acetylcholine Muscarinic M1 Receptor: Kinetic Measurement of Intracellular Calcium Response (AID 943); note: nearly all actives have a fitted effect of over 75% in size; note: potency is the fitted concentration of half-maximal effect
# Chain of Muscarinic acetylcholine receptor M1 (Rattus norvegicus) (P08482 whole entry, looked up): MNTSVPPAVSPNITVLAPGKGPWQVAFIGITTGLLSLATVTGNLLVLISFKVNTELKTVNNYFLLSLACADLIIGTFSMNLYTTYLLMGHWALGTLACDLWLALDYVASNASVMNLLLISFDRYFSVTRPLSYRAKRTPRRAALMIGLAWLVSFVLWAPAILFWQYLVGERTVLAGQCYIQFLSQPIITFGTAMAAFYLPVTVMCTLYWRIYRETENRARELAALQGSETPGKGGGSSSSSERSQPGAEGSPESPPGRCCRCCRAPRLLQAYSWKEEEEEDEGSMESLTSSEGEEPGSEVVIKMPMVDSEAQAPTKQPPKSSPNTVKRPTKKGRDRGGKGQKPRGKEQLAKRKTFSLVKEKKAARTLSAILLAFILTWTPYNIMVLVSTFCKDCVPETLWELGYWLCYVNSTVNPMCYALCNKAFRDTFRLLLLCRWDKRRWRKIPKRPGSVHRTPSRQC
# In short: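 Read-out: peak over basal Fluo-4 fluorescence, kinetic at 1 Hz for 4 min after EC80 carbachol (100 nM final). Rat M1-CHO cells, dye loaded 1 h at 37C, compound added 10 min before agonist.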
# [3] = qHTS Assay for Identification of Small Molecule Antagonists for NFkB Signaling Pathway (AID 895; active = well fitted inhibition curve with a large enough effect in the signal ratio, with a control signal flat, not every such curve was filed as active; the % refers to the signal ratio)
# In short: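 ME-180 NFkB-bla cells (beta-lactamase under NFkB response element), plated overnight, treated with compound then 10 pM TNF alpha (about EC50) for 5 hrs at 37 C. LiveBLAzer FRET read at 460/530 nm emission, 405 nm excitation.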
# [4] = target: Muscarinic acetylcholine receptor M1 (Rattus norvegicus) (UniProt P08482); experiment: qHTS Assay for Antagonists of Acetylcholine Muscarinic M1 Receptor: Measurement of IP-One Response (AID 944); note: nearly all actives have a fitted effect of over 75% in size; note: potency is the fitted concentration of half-maximal effect
# In short: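 Read-out: HTRF competition between d2-IP1 and Eu-cryptate anti-IP1 antibody, emission 620 and 665 nm. Stimulus was carbachol, EC80 (200 nM), for 30 min in M1-CHO cells (rat receptor), after 10 min compound pre-treatment.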
smiles,measurement,setting,value
COc1cc(C[C@H](C)N)c(OC)cc1I,Potency,[1],inactive
same,Potency,[2],0.891 µM (active)
CCn1cnc2c(Nc3cccc(Cl)c3)nc(N[C@@H]3CCCC[C@H]3N)nc21,Potency,[1],inactive
Oc1ccc2c3c1O[C@@H]1c4[nH]c5c(c4C[C@@]4(O)[C@@H](C2)N(CC2CC2)CC[C@]314)C[C@]1(O)[C@@H]2Cc3ccc(O)c4c3[C@@]1(CCN2CC1CC1)[C@H]5O4,Potency,[3],inactive
same,Potency,[2],inactive
CC(=O)OCC1=C(C(=O)[O-])N2C(=O)[C@@H](NC(=O)CCC[C@@H](N)C(=O)[O-])[C@@H]2SC1.[Zn+2],Potency,[3],inactive
same,Potency,[2],inactive
same,Potency,[4],inactive
CCN(CC)c1ncnc2c1ncn2[C@@H]1O[C@@H](COP(=O)(O)OP(=O)(O)C(Br)(Br)P(=O)(O)O)[C@H](O)[C@@H]1O,Potency,[2],inactive
same,Potency,[4],inactive
COc1ccc2c(c1)[C@]13CCCC[C@@H]1[C@H](C2)NCC3,Potency,[1],inactive
same,Potency,[4],inactive
Nc1ncnc2c1ncn2[C@@H]1O[C@@H](COP(=O)(O)CP(=O)(O)OP(=O)(O)O)[C@H](O)[C@@H]1O,Potency,[4],inactive
C[N+]1(C)C2CC(OC(=O)C(CO)c3ccccc3)CC1[C@@H]1O[C@H]21 (some centres undefined),Potency,[3],inactive
C=CCN1CC[C@]23c4c5ccc(O)c4O[C@@H]2/C(=N/NC(=O)c2ccccc2)CC[C@@]3(O)[C@H]1C5,Potency,[1],inactive
same,Potency,[2],inactive
same,Potency,[4],inactive
COc1cc([C@@H](O)CN)ccc1O,Potency,[4],inactive
COc1ccc2c3c1O[C@@H]1C(=O)CC[C@@]4(O)[C@@H](C2)N(CC2CC2)CC[C@]314,Potency,[1],inactive
same,Potency,[3],inactive
same,Potency,[4],inactive
C[C@]12CC[C@H](O)CC1=CC[C@@H]1[C@H]2CC[C@]2(C)C(=O)CC[C@H]12,Potency,[3],inactive
same,Potency,[4],inactive
O=C(O)[C@H]1[C@H](C(=O)O)[C@H]2CC[C@@H]1O2,Potency,[2],inactive
same,Potency,[4],inactive
CC(C)N[C@@H](C)Cc1ccc(I)cc1,Potency,[2],8.91 µM (active)
same,Potency,[4],14.1 µM (active)
C[C@@]12CC[C@H]3[C@@H](CCC4=C(O)C(=O)CC[C@]43C)[C@H]1CCC2=O,Potency,[3],inactive
same,Potency,[4],inactive
NC[C@H](O)c1cc(O)c(O)cc1F,Potency,[3],inactive
same,Potency,[4],inactive
COC(=O)[C@H](N)CCCN=C(N)N[N+](=O)[O-],Potency,[3],inactive
same,Potency,[4],inactive
N[C@H](Cc1ccc(N(CCCl)CCCl)cc1)C(=O)O,Potency,[4],inactive
COc1ccc2c(c1O)-c1cccc3c1[C@H](C2)N(C)CC3,Potency,[1],inactive
same,Potency,[3],inactive
same,Potency,[4],inactive
CCNC(=O)[C@@H]1O[C@@H](n2cnc3c(N)ncnc32)[C@@H](O)[C@H]1O,Potency,[3],inactive
same,Potency,[2],inactive
same,Potency,[4],inactive
C[N+]1(C)CCc2cc3c(cc2[C@@H]1[C@@H]1OC(=O)c2c1ccc1c2OCO1)OCO3,Potency,[3],inactive
N[C@H](Cn1ccc(=O)[nH]c1=O)C(=O)O,Potency,[3],inactive
same,Potency,[2],inactive
CO[C@@H]1CC=C2CCN3CCC4=C(CC(=O)OC4)[C@]23C1,Potency,[4],inactive
CC(=O)[C@@H]1CC[C@H]2[C@H]3CC[C@H]4C[C@@H](O)CC[C@]4(C)[C@@H]3CC[C@]12C,Potency,[1],inactive
same,Potency,[4],inactive
C[C@@]12CC[C@H]3[C@@H](CC=C4C[C@H](OS(=O)(=O)O)CC[C@]43C)[C@H]1CCC2=O,Potency,[3],inactive
same,Potency,[2],inactive
same,Potency,[4],inactive
